From ChEMBL document CHEMBL1157539, “Thousands of chemical starting points for antimalarial lead identification” (Nature, 2010)

What was measured:
Assay type in all cases: functional
Plasmodium falciparum [1] = assay: GSK_TCMDC: Inhibition of Plasmodium falciparum 3D7 in whole red blood cells, using parasite LDH activity as an index of growth. Test compounds present at 2uM
Plasmodium falciparum [2] = assay: GSK_TCMDC: Inhibition of Plasmodium falciparum Dd2 in whole red blood cells, using parasite LDH activity as an index of growth. Test compounds present at 2uM
HepG2 = assay: GSK_TCMDC: Percent inhibition of human HepG2 cell line. Test compounds present at 10uM.

SMILES | Inhibition (Plasmodium falciparum [1]) | Inhibition (Plasmodium falciparum [2]) | Inhibition (HepG2)
COc1ccc(-c2cnc3[nH]cc(-c4ccc(CCC(=O)O)cc4)c3c2)cn1.O=C(O)C(F)(F)F | 98% | 95% | 25%
CC(Nc1nncc(-c2cccc(F)c2)n1)c1ccc(F)cc1 (stereo not given) | 95% | 89% | 4%
O=C(Nc1ccc(OC2CCN(Cc3ccccc3)C2)c(Cl)c1)c1ccsc1.O=C(O)C(F)(F)F (stereo not given) | 93% | 75% | 12%
C=CCn1c(=N)n(CC(O)c2ccc(Cl)c(Cl)c2)c2ccccc21.Cl (stereo not given) | 91% | 80% | 15%
COc1ccc2c(c1)CC(NCc1ccc(-c3ccc4nc[nH]c4c3)cc1)C2.O=C(O)C(F)(F)F (stereo not given) | 100% | 71% | 30%
Cc1cccc2nc(-c3ccc(-c4ccc(NC(=O)NCc5ccc(F)cc5)cc4)cc3)[nH]c12 | 100% | 99% | 70%
O=C(N[C@H]1CCN(Cc2ccc(OC3CCN(Cc4ccccc4)CC3)cc2)C1)c1ccc(Cl)c(Cl)c1.O=C(O)C(F)(F)F | 90% | 6% | 37%
Cc1cc(N[C@@H](Cc2ccccc2)C(=O)NC2CCCC2)nc(Nc2ccccc2)n1.O=C(O)C(F)(F)F | 100% | 82% | 3%
CC(=O)c1ccc(N2C(=O)C3C(Cc4ccc(OC(C)(C)C)cc4)NC4(C(=O)N(Cc5ccc(C(C)(C)C)cc5)c5ccccc54)C3C2=O)cc1 (stereo not given) | 86% | 81% | 13%
O=c1cc(NC[C@H]2CCC[C@@H]2NC2CCCc3c2[nH]c2ccccc32)[nH]c2ccccc12 (stereo not given in full) | 100% | 25% | 6%
